The test system of assay [1] is Epidermal growth factor receptor (Homo sapiens), P00533 [T790M]. The following applies: at 1 µM.
Assay [2] has as its system Epidermal growth factor receptor (Homo sapiens), P00533 [L858R,T790M]. The conditions noted are these: at 0.1 µM.
Assay [3] has the same test system. The following applies: at 1 µM.
The target of assay [4] is Ephrin type-A receptor 2 (Homo sapiens) (UniProt P29317). The conditions noted are these: at 0.1 µM.
Assay [5] shares this target. The conditions noted are these: at 1 µM.
Assay [6] addresses T1, Ephrin type-A receptor 3 (Homo sapiens) (UniProt P29320).
T1 sequence (whole entry): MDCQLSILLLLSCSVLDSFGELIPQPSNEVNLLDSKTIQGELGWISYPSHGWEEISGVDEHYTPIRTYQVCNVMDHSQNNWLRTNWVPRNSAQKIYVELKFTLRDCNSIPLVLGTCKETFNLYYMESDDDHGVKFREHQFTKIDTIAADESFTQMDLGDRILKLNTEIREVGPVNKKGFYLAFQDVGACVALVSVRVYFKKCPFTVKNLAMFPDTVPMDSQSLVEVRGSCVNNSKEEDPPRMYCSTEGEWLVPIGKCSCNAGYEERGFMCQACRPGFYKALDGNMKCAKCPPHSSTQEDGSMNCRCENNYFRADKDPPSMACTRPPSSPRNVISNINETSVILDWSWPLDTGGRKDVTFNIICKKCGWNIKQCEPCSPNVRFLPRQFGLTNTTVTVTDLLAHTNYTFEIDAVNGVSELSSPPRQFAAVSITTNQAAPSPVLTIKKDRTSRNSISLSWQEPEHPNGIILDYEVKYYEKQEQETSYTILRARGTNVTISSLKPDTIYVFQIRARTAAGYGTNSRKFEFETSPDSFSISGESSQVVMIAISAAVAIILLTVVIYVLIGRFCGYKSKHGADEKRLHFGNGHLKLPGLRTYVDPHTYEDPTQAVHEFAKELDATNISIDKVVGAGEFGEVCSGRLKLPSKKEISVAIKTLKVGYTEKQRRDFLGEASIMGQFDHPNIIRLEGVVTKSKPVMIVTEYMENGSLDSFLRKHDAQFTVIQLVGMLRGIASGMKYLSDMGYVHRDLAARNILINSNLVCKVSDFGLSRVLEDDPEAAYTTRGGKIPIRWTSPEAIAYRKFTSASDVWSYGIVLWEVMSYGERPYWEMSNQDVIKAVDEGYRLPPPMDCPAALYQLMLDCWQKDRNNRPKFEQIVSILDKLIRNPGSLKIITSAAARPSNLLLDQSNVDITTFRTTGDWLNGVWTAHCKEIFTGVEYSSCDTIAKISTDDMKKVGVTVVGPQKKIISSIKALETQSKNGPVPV
The following applies: at 0.1 µM.

The target of assay [7] is T1, Ephrin type-A receptor 3 (Homo sapiens). The following applies: at 1 µM.
The target in assay [8] is Ephrin type-A receptor 4 (Homo sapiens) (UniProt P54764). The following applies: at 0.1 µM.
Chain of Ephrin type-A receptor 4 (Homo sapiens) (P54764 whole entry): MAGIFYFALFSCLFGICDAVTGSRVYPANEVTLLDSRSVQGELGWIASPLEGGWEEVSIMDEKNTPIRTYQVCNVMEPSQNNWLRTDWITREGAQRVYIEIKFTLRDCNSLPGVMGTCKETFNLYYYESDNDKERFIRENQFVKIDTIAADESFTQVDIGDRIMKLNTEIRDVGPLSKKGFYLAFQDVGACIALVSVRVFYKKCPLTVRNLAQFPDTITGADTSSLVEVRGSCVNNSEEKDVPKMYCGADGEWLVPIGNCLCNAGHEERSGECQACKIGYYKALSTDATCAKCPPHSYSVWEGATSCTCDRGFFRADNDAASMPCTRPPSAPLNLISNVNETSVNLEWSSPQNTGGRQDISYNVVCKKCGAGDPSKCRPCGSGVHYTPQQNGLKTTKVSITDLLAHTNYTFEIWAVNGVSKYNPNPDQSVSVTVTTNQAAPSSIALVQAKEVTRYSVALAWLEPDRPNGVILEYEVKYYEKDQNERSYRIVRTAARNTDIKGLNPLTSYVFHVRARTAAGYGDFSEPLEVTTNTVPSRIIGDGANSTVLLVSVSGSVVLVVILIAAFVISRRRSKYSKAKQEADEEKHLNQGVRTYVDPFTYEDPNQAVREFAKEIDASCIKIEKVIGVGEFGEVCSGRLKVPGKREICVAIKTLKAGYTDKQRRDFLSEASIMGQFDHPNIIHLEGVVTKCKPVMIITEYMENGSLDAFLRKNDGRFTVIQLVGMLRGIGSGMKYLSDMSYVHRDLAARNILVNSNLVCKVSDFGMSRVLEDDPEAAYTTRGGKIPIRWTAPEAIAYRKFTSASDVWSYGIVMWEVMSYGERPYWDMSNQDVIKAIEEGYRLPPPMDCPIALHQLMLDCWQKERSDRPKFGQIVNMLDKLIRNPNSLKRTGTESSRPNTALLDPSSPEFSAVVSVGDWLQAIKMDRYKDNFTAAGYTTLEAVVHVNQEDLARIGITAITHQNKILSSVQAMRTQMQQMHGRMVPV
Assay [9] has the same target. The following applies: at 1 µM.
Assay [10] deals with T2, Ephrin type-B receptor 2 (Homo sapiens) (UniProt P29323).
T2 sequence (whole entry): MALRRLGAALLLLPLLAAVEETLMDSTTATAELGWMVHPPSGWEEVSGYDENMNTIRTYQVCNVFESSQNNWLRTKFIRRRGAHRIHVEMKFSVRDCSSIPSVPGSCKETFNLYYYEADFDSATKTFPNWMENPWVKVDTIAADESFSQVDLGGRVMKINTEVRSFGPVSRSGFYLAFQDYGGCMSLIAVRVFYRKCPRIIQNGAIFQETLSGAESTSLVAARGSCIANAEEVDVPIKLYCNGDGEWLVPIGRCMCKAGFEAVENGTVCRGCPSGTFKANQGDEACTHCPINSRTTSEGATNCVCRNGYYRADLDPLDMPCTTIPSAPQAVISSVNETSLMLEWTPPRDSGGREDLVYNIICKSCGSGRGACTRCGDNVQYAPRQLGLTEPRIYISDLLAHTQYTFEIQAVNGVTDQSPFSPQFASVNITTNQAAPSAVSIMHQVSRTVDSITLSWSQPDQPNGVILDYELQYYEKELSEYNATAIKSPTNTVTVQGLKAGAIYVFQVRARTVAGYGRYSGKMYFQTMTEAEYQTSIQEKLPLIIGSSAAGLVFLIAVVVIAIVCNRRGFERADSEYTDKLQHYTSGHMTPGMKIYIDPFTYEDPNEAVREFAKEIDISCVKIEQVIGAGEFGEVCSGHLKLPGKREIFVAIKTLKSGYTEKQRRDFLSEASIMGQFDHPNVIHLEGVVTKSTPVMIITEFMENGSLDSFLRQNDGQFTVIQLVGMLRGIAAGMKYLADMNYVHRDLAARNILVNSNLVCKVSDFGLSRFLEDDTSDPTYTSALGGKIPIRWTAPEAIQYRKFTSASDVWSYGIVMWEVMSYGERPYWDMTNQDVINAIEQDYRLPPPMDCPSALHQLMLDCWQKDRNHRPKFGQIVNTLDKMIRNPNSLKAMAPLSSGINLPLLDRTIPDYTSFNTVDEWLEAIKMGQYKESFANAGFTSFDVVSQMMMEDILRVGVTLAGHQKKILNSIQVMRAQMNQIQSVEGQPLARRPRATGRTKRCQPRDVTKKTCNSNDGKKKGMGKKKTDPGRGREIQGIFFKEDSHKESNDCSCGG
The conditions noted are these: at 0.1 µM.

Assay [11] concerns the target T2, Ephrin type-B receptor 2 (Homo sapiens). The conditions noted are these: at 1 µM.
Assay [12] has as its target T3, Ephrin type-B receptor 3 (Homo sapiens) (UniProt P54753).
T3 sequence (whole entry): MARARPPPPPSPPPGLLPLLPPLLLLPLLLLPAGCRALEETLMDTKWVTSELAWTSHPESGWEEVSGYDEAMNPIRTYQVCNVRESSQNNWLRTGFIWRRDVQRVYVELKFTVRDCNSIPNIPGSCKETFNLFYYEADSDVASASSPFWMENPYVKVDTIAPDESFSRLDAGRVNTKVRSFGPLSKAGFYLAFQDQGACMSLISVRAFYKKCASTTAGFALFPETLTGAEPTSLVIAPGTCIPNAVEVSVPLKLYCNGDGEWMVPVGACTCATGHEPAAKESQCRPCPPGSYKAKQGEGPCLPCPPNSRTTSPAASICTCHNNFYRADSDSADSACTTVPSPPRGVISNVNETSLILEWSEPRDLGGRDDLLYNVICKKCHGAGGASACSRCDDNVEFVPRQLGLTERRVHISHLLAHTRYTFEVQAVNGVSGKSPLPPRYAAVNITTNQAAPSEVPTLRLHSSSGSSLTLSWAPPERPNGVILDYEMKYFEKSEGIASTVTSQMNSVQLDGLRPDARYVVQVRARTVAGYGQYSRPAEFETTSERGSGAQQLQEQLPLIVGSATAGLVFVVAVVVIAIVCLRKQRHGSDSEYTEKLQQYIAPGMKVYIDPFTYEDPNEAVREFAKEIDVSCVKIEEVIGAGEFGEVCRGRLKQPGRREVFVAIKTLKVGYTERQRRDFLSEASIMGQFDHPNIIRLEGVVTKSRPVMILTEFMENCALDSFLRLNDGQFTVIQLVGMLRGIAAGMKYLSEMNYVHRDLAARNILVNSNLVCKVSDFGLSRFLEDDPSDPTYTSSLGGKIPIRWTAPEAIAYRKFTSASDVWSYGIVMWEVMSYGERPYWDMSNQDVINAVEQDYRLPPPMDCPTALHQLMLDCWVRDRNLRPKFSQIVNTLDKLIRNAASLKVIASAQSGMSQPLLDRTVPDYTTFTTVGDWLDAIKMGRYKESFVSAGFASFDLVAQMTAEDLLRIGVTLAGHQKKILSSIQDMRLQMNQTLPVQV
The conditions noted are these: at 0.1 µM.

Assay [13] deals with T3, Ephrin type-B receptor 3 (Homo sapiens). The conditions noted are these: at 1 µM.
Assay [14] concerns the target T4, Ephrin type-B receptor 4 (Homo sapiens) (UniProt P54760).
T4 sequence (whole entry): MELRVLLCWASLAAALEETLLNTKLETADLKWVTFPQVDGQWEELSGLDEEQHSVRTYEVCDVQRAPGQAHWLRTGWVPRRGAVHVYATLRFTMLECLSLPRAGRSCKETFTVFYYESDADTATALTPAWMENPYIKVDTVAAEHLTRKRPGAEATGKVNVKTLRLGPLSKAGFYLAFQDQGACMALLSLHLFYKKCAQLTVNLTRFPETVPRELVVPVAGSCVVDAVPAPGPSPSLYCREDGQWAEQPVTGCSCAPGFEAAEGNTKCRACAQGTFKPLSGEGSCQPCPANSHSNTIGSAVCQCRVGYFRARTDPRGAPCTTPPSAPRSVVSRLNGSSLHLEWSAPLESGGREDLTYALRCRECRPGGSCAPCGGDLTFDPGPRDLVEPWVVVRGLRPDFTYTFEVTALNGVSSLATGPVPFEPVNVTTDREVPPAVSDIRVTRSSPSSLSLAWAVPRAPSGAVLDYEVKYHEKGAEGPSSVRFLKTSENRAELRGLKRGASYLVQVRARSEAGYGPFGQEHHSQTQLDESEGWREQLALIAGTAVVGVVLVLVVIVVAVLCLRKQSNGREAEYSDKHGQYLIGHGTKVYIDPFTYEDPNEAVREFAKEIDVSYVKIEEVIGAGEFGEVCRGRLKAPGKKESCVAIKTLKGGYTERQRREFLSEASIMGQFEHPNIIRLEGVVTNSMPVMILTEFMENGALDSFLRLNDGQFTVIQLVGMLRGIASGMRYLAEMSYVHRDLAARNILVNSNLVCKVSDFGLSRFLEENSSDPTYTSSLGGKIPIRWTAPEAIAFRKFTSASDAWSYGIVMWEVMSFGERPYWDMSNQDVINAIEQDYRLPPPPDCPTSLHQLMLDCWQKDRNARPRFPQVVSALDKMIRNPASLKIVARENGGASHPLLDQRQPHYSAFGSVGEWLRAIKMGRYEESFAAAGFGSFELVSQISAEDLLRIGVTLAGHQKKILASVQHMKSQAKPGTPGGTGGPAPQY
The following applies: at 0.1 µM.

Assay [15] addresses T4, Ephrin type-B receptor 4 (Homo sapiens). The conditions noted are these: at 1 µM.
The target in assay [16] is Receptor tyrosine-protein kinase erbB-2 (Homo sapiens) (UniProt P04626). The following applies: at 0.1 µM.
For assay [17] the target is unchanged. The conditions noted are these: at 1 µM.
The target in assay [18] is Receptor tyrosine-protein kinase erbB-4 (Homo sapiens) (UniProt Q15303). The following applies: at 0.1 µM.
For assay [19] the target is unchanged. The conditions noted are these: at 1 µM.
In assay [20] the target is Tyrosine-protein kinase Fer (Homo sapiens) (UniProt P16591). The following applies: at 0.1 µM.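 Note: reported figures are averaged percent inhibition of FER.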

What is called inhibition is the change of the read-out against control, counted positive when it falls.

Molecules are shown by their SMILES.

Chain of Epidermal growth factor receptor (Homo sapiens), P00533 [L858R,T790M] (P00533 whole entry T790M/L858R, looked up): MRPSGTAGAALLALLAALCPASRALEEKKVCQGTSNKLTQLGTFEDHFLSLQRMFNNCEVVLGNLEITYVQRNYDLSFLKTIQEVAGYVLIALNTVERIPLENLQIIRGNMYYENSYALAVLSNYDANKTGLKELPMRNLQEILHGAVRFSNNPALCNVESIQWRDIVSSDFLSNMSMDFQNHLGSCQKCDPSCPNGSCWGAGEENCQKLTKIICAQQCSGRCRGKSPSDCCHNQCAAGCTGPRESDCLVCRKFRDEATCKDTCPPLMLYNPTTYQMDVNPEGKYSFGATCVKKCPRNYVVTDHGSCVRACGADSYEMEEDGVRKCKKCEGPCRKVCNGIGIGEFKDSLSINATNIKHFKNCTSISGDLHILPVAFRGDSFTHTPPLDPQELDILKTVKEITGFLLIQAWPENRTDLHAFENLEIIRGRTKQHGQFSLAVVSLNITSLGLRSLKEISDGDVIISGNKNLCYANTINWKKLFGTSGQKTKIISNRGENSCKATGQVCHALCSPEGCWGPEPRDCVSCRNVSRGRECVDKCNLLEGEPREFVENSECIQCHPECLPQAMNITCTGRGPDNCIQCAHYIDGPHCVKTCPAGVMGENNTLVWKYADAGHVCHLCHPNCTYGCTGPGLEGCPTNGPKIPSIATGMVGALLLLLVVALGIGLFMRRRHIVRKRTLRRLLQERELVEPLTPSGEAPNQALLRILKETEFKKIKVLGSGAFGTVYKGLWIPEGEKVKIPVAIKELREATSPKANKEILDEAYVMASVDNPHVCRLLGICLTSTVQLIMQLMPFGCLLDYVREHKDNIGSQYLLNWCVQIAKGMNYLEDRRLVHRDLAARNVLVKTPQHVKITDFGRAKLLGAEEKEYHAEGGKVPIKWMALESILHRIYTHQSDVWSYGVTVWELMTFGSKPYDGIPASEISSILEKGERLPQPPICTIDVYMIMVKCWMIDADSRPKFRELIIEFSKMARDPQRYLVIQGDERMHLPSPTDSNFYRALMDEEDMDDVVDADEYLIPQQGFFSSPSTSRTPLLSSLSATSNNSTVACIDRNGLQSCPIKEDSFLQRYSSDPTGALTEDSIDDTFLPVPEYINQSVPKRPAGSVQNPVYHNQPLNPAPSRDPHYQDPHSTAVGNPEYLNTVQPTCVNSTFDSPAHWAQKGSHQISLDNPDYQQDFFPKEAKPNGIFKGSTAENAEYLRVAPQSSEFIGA
Chain of Epidermal growth factor receptor (Homo sapiens), P00533 [T790M] (P00533 whole entry T790M): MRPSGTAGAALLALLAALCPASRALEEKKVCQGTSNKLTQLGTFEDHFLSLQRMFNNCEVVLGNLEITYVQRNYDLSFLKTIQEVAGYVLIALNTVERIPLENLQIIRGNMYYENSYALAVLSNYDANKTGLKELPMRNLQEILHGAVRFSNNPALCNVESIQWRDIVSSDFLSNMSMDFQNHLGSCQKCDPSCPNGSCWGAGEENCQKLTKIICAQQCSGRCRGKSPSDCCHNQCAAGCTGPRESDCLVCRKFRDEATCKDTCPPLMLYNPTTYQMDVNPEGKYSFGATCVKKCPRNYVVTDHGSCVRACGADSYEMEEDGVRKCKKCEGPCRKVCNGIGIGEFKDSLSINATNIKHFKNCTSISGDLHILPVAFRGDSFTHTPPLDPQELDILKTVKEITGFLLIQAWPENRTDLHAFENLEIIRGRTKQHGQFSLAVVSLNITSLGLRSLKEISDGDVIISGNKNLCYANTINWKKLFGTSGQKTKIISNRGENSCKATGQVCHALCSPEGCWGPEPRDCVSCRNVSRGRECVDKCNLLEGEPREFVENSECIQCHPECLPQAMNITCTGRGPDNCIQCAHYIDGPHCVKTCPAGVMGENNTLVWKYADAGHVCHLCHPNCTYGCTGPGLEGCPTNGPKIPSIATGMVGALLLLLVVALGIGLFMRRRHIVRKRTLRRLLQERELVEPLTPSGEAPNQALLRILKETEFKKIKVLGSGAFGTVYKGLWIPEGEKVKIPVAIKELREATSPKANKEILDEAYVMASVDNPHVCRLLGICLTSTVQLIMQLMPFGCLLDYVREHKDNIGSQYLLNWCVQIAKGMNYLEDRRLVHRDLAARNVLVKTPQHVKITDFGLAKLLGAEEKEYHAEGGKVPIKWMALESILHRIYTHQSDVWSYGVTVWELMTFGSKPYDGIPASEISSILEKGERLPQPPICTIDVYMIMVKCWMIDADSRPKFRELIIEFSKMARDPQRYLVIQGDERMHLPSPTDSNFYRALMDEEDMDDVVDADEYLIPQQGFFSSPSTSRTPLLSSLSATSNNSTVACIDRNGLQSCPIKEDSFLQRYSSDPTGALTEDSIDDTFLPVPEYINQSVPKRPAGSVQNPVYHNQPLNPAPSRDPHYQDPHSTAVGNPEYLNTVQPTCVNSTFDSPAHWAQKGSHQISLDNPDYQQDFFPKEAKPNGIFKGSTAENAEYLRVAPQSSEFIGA
Chain of Ephrin type-A receptor 2 (Homo sapiens) (P29317 whole entry): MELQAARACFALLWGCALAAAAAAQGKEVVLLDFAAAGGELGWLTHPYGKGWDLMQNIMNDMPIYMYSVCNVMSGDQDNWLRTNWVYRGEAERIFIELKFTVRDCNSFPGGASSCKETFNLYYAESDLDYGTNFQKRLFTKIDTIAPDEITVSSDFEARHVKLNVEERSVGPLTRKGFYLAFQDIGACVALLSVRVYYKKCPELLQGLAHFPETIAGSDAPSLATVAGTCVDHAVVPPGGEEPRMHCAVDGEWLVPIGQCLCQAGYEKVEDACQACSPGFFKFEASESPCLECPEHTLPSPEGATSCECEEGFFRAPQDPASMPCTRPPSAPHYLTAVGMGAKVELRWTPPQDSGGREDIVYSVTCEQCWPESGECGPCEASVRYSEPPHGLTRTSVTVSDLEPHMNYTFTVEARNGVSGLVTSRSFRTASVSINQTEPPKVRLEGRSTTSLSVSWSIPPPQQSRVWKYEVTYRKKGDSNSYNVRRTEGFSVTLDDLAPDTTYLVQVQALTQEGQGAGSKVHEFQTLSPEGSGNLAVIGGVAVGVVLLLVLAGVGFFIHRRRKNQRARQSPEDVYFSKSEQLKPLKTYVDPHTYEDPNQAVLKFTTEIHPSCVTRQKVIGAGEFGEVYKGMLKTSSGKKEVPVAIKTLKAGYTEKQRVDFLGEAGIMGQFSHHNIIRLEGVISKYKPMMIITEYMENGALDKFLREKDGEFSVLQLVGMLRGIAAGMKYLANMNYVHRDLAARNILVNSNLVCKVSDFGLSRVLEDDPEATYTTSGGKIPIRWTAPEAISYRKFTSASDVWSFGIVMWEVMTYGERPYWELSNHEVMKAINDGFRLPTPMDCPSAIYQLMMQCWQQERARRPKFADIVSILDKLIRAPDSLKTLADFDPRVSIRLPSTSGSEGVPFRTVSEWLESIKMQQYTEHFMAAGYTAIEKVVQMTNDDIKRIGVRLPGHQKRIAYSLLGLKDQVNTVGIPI

As to `COC(=O)Nc1nc2ccc(S(=O)(=O)c3ccc(NC(=O)Nc4cc(C(F)(F)F)ccc4F)cc3)cc2[nH]1`, the inhibition in assay [1] was 0.19%; in assay [2], 0.89%; in [3], -0.68%; in assay [4], 2.49%; in assay [5], 6.48%; in assay [6], 3.46%. For the same compound, the inhibition in [7] amounted to 4.35%; in [8] it was 4.8%; in assay [9] it was 9.4%; in assay [10], 6.82%; in [11], 14.7%; in assay [12], 5.22%. Further, the inhibition in assay [13] was 0.8%; in [14], 2.15%; in assay [15] it was 3.46%; in [16], 0.46%; in assay [17], -2.51%; in assay [18], 9.54%. Further, the inhibition was found to be 12.2% in assay [19] and 3.79% in assay [20].
With `CN1CCC(n2cnc(-c3ccc(F)cc3)c2-c2ccnc(Nc3ccccc3)n2)CC1`, the inhibition in assay [1] is 15.5%; in [2], 9.65%; in assay [3], 49.1%; in [4], 0.44%; in [5], 0.04%; in [6], 1.78%. The inhibition in [7] came out at 4.18%; in [8], 7.5%; in assay [9], 13.3%; in assay [10] it was 12.9%; in assay [11] it was 44.1%; in assay [12], 4.66%. Further, the inhibition was 2.3% in [13]; 3.77% in [14]; 12.6% in assay [15]; 5.05% in [16]; 15.9% in assay [17]; 10.6% in assay [18]. Also, the values for the inhibition in assay [19] and in assay [20] were 27.2% and 1.86%, respectively.
`COc1ccc2[nH]c3c4[nH]c5ccc(OC)cc5c4c4c(c3c2c1)C(=O)NC4=O`: the inhibition in assay [1] was 17.9%; in assay [2] it was 9.7%; in assay [3], 53.1%; in assay [4] it was 2.52%; in [5], 0.85%; in [6], 5.78%. Further, the inhibition in assay [7] came to 6.32%; in [8], 10.1%; in assay [9], 22.6%; in assay [10] it was 10.7%; in [11], 17.6%; in assay [12] it was 0.84%. For the same compound, the inhibition in assay [13] is -4.62%; in assay [14] it was -0.01%; in assay [15] it was 4.21%; in [16], 1.76%; in assay [17], 5.83%; in [18] it was 14.5%. Besides, the values for the inhibition in assay [19] and in [20] were 45.9% and 29.1%, respectively.

These data come from ChEMBL document CHEMBL1961873, “Compounds: GSK PKIS; Assays: Nanosyn kinase panel” (2012).
